# Pin1 inh – blocks the human prolyl isomerase Pin1. AID 504891. Q13526. Potency, µM (highest dose often 115 µM), for inactives: at the top dose activity, negative = inhibition, hits mostly inhibitors. Pin1 FP peptide displacement, HiFluor488, 10 min. hit rate 0.009% among 390,000; active = well fitted inhibition curve with a large enough effect in the polarisation, with a control signal flat, not every such curve was filed as active; inconclusive = small, poorly fitted or top-dose-only effect, or effect the other way, or a change in a side signal; inactive = no such curve, though single readings can be large or run the other way; the % refers to the polarisation; note: potency is the fitted concentration of half-maximal effect; % is set by controls: 0 for no effect and ±100 for the full control effect
# Target sequence (Q13526 whole entry, looked up): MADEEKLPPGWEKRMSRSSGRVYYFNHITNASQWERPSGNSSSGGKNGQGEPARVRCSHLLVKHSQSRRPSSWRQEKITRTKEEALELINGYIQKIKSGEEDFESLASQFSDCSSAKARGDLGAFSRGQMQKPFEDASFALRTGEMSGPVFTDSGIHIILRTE
# Glioma ERSR ind – inducers of ER stress response in human glioma cells; U87-MG GRP78 promoter luciferase reporter, 16 h; Potency, µM, for inactives: at the highest dose activation, usual class: activators; hit rate 0.02% among 420,000; note: potency is the fitted concentration of half-maximal effect; series mostly up to about 76 µM; % of control where 0% means no effect; nearly all actives have a fitted effect of over 35% in size
#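 Stably transfected U87-MG glioma cells carrying a GRP78-based luciferase sensor; 16 h compound incubation. Luminescence end-point read 10 min after Bright-Glo addition at room temperature.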
# PGK inhibitor – T. brucei PGK inhibition; P07378; PGK/GAPDH coupled, Kinase-Glo luminescence, 60 min; Potency, µM (doses to about 57.5 µM), for inactives: top-dose activity change, negative = inhibition, most hits filed as inhibitors; hit rate 0.043% among 380,000; note: potency is the fitted concentration of half-maximal effect; % is set by controls: 0 for no effect and ±100 for the full control effect; nearly all actives have a fitted effect of over 60% in size
# Target sequence (P07378 whole entry, looked up): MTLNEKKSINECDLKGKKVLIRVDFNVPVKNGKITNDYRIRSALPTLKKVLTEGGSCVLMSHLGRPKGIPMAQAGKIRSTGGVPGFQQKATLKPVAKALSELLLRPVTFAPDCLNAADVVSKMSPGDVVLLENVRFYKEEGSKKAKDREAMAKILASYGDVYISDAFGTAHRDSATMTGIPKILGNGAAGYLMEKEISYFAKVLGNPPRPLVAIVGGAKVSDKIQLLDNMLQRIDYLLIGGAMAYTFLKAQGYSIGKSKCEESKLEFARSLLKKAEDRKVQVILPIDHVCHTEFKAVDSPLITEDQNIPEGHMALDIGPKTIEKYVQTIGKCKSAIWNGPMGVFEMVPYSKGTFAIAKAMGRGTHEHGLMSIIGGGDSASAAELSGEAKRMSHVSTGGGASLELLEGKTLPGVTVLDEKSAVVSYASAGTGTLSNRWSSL
#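 Luminescent ATP detection (Kinase-Glo Plus) follows a 60-minute room-temperature incubation, with wells lacking PGK as controls. Buffer: 100 mM TEA (pH 7.6), 5 mM MgCl2, 0.01% Tween-20. Coupling enzyme GAPDH (100 nM final) supplies unstable 1,3-BPG in-well.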
# PI5P4Ka inh – blocks human PI5P4K alpha kinase activity; PI5P4Kalpha enzyme, ADP-Glo luminescence, 60 min; hits give low values; hit rate 1.2% among 330,000; max response, %; P48426; AID 652105; active = max response of -50% or lower; inconclusive = between -30% and -50%; inactive = -30% or higher; note: value at the top dose of about 77 µM; % is set by controls: 0 for no effect and ±100 for the full control effect
#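 ADP-Glo luminescence end-point read after a 60 min room-temperature kinase reaction of PI5P4Kalpha plus substrate, initiated with ATP at 5 microM final. Buffer: 0.038 M HEPES pH 7.4, EGTA, 0.1% CHAPS, 5% DMSO.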
# FEN1 inh-1 – human FEN1 inhibition | P39748 | Recombinant FEN1 flap cleavage, fluorescence, 15 min | Potency, µM (series often up to 114 µM), without a hit: top-dose activity change, negative = inhibition, usual class: inhibitors | hit rate 0.35% among 390,000; note: potency is the fitted concentration of half-maximal effect; % is set by controls: 0 for no effect and ±100 for the full control effect; nearly all actives have a fitted effect of over 65% in size
#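 Read-out was taken twice, immediately and after 15 min, following addition of 50 nM substrate to 10 nM FEN1 that had sat with test compound for 15 min at room temperature. Curves came from a four-parameter Hill model.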
# WRN helicase inh-1 – inhibitors of human WRN helicase; WRN helicase unwinding, fluorescent forked duplex, kinetic; Potency, µM (doses to about 114 µM), without a hit: at the highest dose activity change, negative = inhibition, actives largely listed as inhibitors; hit rate 0.46% among 360,000; AID 651768; note: potency is the fitted concentration of half-maximal effect; % is set by controls: 0 for no effect and ±100 for the full control effect; nearly all actives have a fitted effect of over 55% in size
#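 WRN at 20 nM final was preincubated with compound for 15 min at room temperature; reaction started with 100 nM forked duplex oligonucleotide carrying fluorophore and quencher plus 2 mM ATP (final). Unwinding followed kinetically by red fluorescence (ex 525/em 598 nm).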
# FEN1 inh-2 – confirmation of human FEN1 inhibitors; shares compounds with FEN1 inh-1; FEN1 flap cleavage, TAMRA/BHQ2 fluorogenic DNA substrate; Potency, µM, usual class: inhibitors; hit rate 79% among 880; note: potency is the fitted concentration of half-maximal effect; nearly all actives have a fitted effect of over 60% in size
# WRN helicase inh-2 – confirmation of human WRN helicase inhibitors; hit rate 63% among 610; WRN helicase DNA unwinding, fluorescence kinetic; Potency, µM (titrated, usually from 57.1 µM), inactives show at the top dose activity, negative = inhibition, hits mostly inhibitors; shares compounds with WRN helicase inh-1; AID 720497; note: potency is the fitted concentration of half-maximal effect; nearly all actives have a fitted effect of over 65% in size
# TO displacement – DNA binding via thiazole orange displacement. shares compounds with WRN helicase inh-1. thiazole orange DNA binding displacement, fluorescence. Potency, µM (doses to about 57.1 µM), inactives show at the top dose activity change, negative = inhibition, most hits filed as inhibitors. hit rate 10% among 610. AID 720499;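 note: drop in dye fluorescence marks compound binding to DNA; potency is the fitted concentration of half-maximal effect; % is set by controls: 0 for no effect and ±100 for the full control effect; nearly all actives have a fitted effect of over 60% in size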
# BLM helicase inh – BLM helicase inhibition, WRN selectivity check | shares compounds with WRN helicase inh-1 | Recombinant BLM helicase DNA unwinding, red fluorescence | Potency, µM (highest dose often 57.1 µM), for the others: top-dose activity change, negative = inhibition, hits mostly inhibitors | hit rate 60% among 610; note: potency is the fitted concentration of half-maximal effect; nearly all actives have a fitted effect of over 60% in size
# An asterisk follows results filed as active; i = inactive; u = inconclusive; x = no result shown; ! = not confirmed by another sample; [ ] = another dose, or the depositor's remark. The list is not random: actives were taken first. Their share in the collection is about 1.3%. Unless noted, calls come from the whole dose curve; as a rule, active = well fitted curve in the direction sought with a large enough effect; inconclusive = small, poorly fitted or top-dose-only effect, or another doubt; inactive = no such curve, though single readings can be large; an effect the other way counts as inactive or inconclusive.
SMILES,Pin1 inh,Glioma ERSR ind,PGK inhibitor,PI5P4Ka inh,FEN1 inh-1,WRN helicase inh-1,FEN1 inh-2,WRN helicase inh-2,TO displacement,BLM helicase inh
N[C@@H](Cc1cc(I)c(O)c(I)c1)C(=O)O,0.3%,-2.8%,-5.9%,-98.0*,7.94µM*,u,60.1*,x,x,x
Cc1cc(C)cc(N2C(=O)NC(=O)/C(=C\c3cccn3-c3ccc(Cl)cc3)C2=O)c1,26.2%,u,-3.3%,u,1.2%,-12.4%[57.1 µM],x,x,x,x
Cc1cc(/C=C/c2cccc3sc(C)[n+](CCCCI)c23)ccc1N(CCCl)CCCl,x,-9.1%,x,x,u,x,x,x,x,x
Cc1cc(/C=C2\C(=O)NC(=O)N(Cc3ccccc3)C2=O)c(C)n1C1CC1,u,-1.6%,-10.6%,-7.1,3.3%,-14.0%,x,x,x,x
O=C(Cc1cc(=O)oc2cc(O)ccc12)NN=Cc1ccc(N(CCCl)CCCl)cc1,u,3.8%,-12.9%,-0.1,31.6µM*,u,37.9*,x,x,x
CN(C)CCc1c[nH]c2cccc(O)c12,x,1.4%,x,x,x,x,x,x,x,x
COc1ccc(CN2C(=O)NC(=O)/C(=C\c3ccco3)C2=O)cc1,8.1%,-2.8%,u,-77.3*,28.2µM*,22.4µM*,75.7*,19.2µM*,-14.2%,8.57µM*
COc1ccc(N2C(=O)NC(=O)/C(=C/c3ccc([N+](=O)[O-])s3)C2=O)cc1,u,-0.1%,u,-77.4*,u,50.1µM*,19*,19.2µM*,u,21.5µM*
CCOc1cccc(N2C(=O)/C(=C/c3ccco3)C(=O)NC2=S)c1,-6.6%,-2.8%,u,-92.9*,22.4µM*,35.5µM*,42.6*,x,x,x
O=C1NC(=O)N(Cc2ccc(F)cc2)C(=O)/C1=C\c1ccc([N+](=O)[O-])s1,10µM*,-4.7%,-24.7%,-78.6*,25.1µM*,39.8µM*,6.75*,15.2µM*,27.1µM*,19.2µM*
C=CCC1(O)CCC2C3CCC4=CC(=O)CCC4=C3C=CC21C (configuration not stated),x,-4.1%,x,x,x,x,x,x,x,x
Cc1cc(/C=C2\C(=O)NC(=O)N(c3ccc(Br)cc3)C2=O)c(C)n1-c1cc(C(=O)O)cc(C(=O)O)c1,u,-1.9%,14.1µM*,-77.4*,u,22.4µM*,u,24.1µM*,-0.3%,-16.9%
CC1=C(O)C(=O)[C@@H]2O[C@@H]2C1=O,x,-3.3%,x,x,x,x,x,x,x,x
O=C(Nc1cccc(C(=O)Nc2cc(C(=O)Nc3ccc([S+](=O)([O-])[O-])c4cc([S+](=O)([O-])[O-])cc(SOOO)c34)ccc2F)c1)Nc1cccc(C(=O)Nc2cc(C(=O)Nc3ccc([S+](=O)([O-])[O-])c4cc([S+](=O)([O-])[O-])cc([S+](=O)([O-])[O-])c34)ccc2F)c1,x,-2.9%,x,x,x,x,x,x,x,x
COc1ccc(CN2C(=O)CC(=O)NC2=S)cc1,28.4%,-6.9%,-10.0%,u,-7.6%,-14.8%,x,x,x,x
CC(C)(C)NC[C@H](O)c1ccc(O)cc1Cl,x,-3.3%,x,x,x,x,x,x,x,x
CCOC(=O)C1CCCN(c2ccc([N+](=O)[O-])c3nonc23)C1 (configuration not stated),u,0.3%,2.9%,-2.4,u,u,67.5*,24.1µM*,i,24.1µM*
O=[N+]([O-])c1cccc(O)c1,-5.5%,-0.3%,3.7%,1.5,-13.7%,-6.1%,x,x,x,x
Cc1ccc(N2C(=O)NC(=O)/C(=C\c3cc(C)n(-c4sc5c(c4C#N)CCCC5)c3C)C2=O)cc1,u,16.7%,-7.6%,u,u,50.1µM*,75.7*,x,x,x
Cc1cccc(N2C(=O)/C(=C/N3CCN(C(=O)c4ccco4)CC3)C(=O)NC2=S)c1,u,4.1%,-14.1%,u,-11.5%,u,x,x,x,x
CC[n+]1c(-c2ccccc2)c2cc(N)ccc2c2ccc(N)cc21,u,-6.9%,-8.3%,4.9,12.6µM*,2.99µM*,16.9*,x,x,x
CCOC(=O)CCN(SN(C)C(=O)Oc1cccc2c1OC(C)(C)C2)C(C)C,x,-4.9%,x,x,x,x,x,x,x,x
CN(C)C1C(=O)C(C(N)=O)=C(O)[C@@]2(O)C(=O)C3=C(O)c4c(O)cccc4[C@](C)(O)C3C(O)C12 (some centres not stated),x,-4.0%,x,x,x,x,x,x,x,x
O=C1NC(=S)N(c2ccccc2)C(=O)/C1=C/c1ccco1,u,-4.9%,7.94µM*,-86.7*,8.91µM*,0.947µM*,16.9*,0.961µM*,10.8µM*,0.192µM*
COc1ccc(N2C(=O)NC(=O)/C(=C\c3cn(C)c4ccccc34)C2=O)cc1,u,-0.3%,x,-5.2,13.3%,-6.3%,x,x,x,x
SMILES,Pin1 inh,Glioma ERSR ind,PGK inhibitor,PI5P4Ka inh,FEN1 inh-1,WRN helicase inh-1,FEN1 inh-2,WRN helicase inh-2,TO displacement,BLM helicase inh
COc1ccc(N2C(=O)NC(=O)/C(=C\c3ccc([N+](=O)[O-])s3)C2=O)cc1,u,-9.5%,-14.9%,-63.3*,u,25.1µM*,9.53*,21.5µM*,-16.9%,-21.6%
O=C1NC(=S)N(c2ccc(F)cc2)C(=O)/C1=C/c1ccccc1O,1.8%,-0.5%,6.8%,-1.5,16.5%,-0.4%[57.1 µM],x,x,x,x
COc1cc(=O)n2c(c1C(=O)N(C)Cc1nonc1C)CCN(C(=O)C1C(C)(C)C1(C)C)CC2,x,-2.8%,x,x,x,x,x,x,x,x
CCOC(=O)c1c(-n2c(C)cc(/C=C3/C(=O)NC(=O)N(CC)C3=O)c2C)sc2c1CCCC2,-2.8%,-5.3%,1.0%,-16.7,-11.4%,-1.6%,x,x,x,x
O=C1NC(=S)NC(=O)C1=Cc1cccn1-c1ccc(O)cc1,x,-15.5%,u,-83.7*,35.5µM*,44.7µM*,75.7*,x,x,x
COc1ccc(/C=C2/C(=O)N(Cc3ccco3)C(=O)N(C(C)C)C2=O)cc1,u,-2.8%,u,u,u,-32.9%[11.6 µM],26.9*,x,x,x
COC1C(C)OC(OC2CC(C)(O)Cc3cc4c(c(O)c32)C(=O)c2c(O)cc3c(c2C4=O)OC2OC3(C)C(O)C(N(C)C)C2O)C(OC)C1(C)OC (configuration not stated),u,-6.3%,-11.1%,0.0,15.8µM*,15.8µM*,4.78*,2.15µM*,445.6%,u
CN(C)[C@@H]1C(=O)C(C(N)=O)=C(O)[C@@]2(O)C(=O)C3=C(O)c4c(O)cccc4[C@@](C)(O)[C@H]3[C@H](O)[C@@H]12,u,-1.0%,u,-84.9*,11.2µM*!,20µM*,75.7*,17.1µM*,u,13.6µM*
